In PubChem BioAssay (EPA / NIEHS):
Values joined by “and” are separate entries in the source; they are usually repeats but may differ in a detail not shown here. Equal values may be shown once. Active and inactive are the calls of the source. The calls were made as follows: active = hit-call score of the fitted dose curve at least 0.9, where 1 is the maximum; inactive = score below 0.9.

Read-out: Vascular cell adhesion molecule 1 (VCAM1), VCAM1 (gene 7412)
Assay: BSK_LPS_VCAM1: BioMAP Diversity Plus: LPS Assay for Vascular cell adhesion molecule 1 (VCAM1) Biomarker Activity (AID 2283086)
Settings: primary human HUVEC with PBMC; actives raise or lower the signal
Description: BSK_LPS is a cell-based, multiplexed-readout assay that uses umbilical vein endothelium and peripheral blood mononuclear cells, a human vascular primary cell co-culture, with measurements taken at 24 hours after chemical dosing in a 96-well plate.BSK_LPS_VCAM1 is an assay component measured in the BSK_LPS assay. It measures VCAM-1 antibody related to regulation of gene expression using ELISA technology.Data from the assay component BSK_LPS_VCAM1 was analyzed into 1 assay endpoint. This assay endpoint, BSK_LPS_VCAM1, was analyzed with bidirectional fitting relative to DMSO as the negative control and baseline of activity. Using a type of binding reporter, gain or loss-of-signal activity can be used to understand changes in the signaling as they relate to the gene VCAM1. Furthermore, this assay endpoint can be referred to as a primary readout, because this assay has produced multiple assay endpoints where this one serves a signaling function. To generalize the intended target to other relatable targets, this assay endpoint is annotated to the cell adhesion molecules intended target family, where the subfamily is Immunoglobulin CAM.
The levels of cell surface (or secreted, indicated by the prefix "s") biomarker endpoints were measured by ELISA. Overt cytotoxicity to cells in confluent adherent cultures (all systems other than the BT system) was assessed by measuring total protein levels using sulforhodamine B (SRB) staining in parallel cultures at the time of biomarker measurements, indicated as SRB endpoints. For proliferation assays for adherent cell types, individual cell types are cultured at sub-confluence and relative cell numbers quantified by SRB staining at time points optimized for each system (48 h: 3C and CASM3C systems; 72 h: BT and HDF3CGF systems; 96 h: SAg system). SRB was performed by staining cells with 0.1% SRB after fixation with 10% TCA and reading wells at 560 nm.Viability and proliferation of PBMC (T cells) was quantified by Alamar Blue reduction for the SAg and BT systems. For PBMC viability (referred to as PBMC Cytotoxicity within the assay endpoint names), cells were plated (75,000/well in a 96-well plate) and then chemical samples added for 1 h before addition of activators, SEB and TSST-1 (20 ng/mL final concentration each). Cells were incubated for 90 h. Then, Alamar Blue (20 uL/well) (Invitrogen, Cat DAL1100) was added for 6 h, and the plates were read with a fluorescence microplate reader at 546/580 nm (excitation/emission). For PBMC proliferation, cells were plated and activated as above but incubated for only 16 h prior to addition of Alamar Blue. Plates were read after 6 h.

SMILES | outcome | AC50
CC[N+](CC)(CC)Cc1ccccc1 | inactive | 
CN(C)c1ccc(C(=C2C=CC(=[N+](C)C)C=C2)c2ccccc2)cc1 |  | 0.00781 µM (active)
O=C1NS(=O)(=O)c2ccccc21 | inactive | 
COc1cc(OC)nc(NC(=O)NS(=O)(=O)Nc2ccccc2C(=O)N(C)C)n1 | inactive | 
O=C(NCc1ncc(C(F)(F)F)cc1Cl)c1c(Cl)cccc1Cl | inactive | 
CCCCCc1ccc(O)cc1 |  | 32.4 µM (active)
Clc1ccc(Nc2nnc(Cc3ccncc3)c3ccccc23)cc1 | inactive | 
CCCCC(CC)C(=O)OCCOCCOCCOCCOC(=O)C(CC)CCCC (stereo not given) | inactive | 
CCCCc1oc2ccccc2c1C(=O)c1cc(I)c(OCCN(CC)CC)c(I)c1 |  | 24.3 µM (active)
CCOC(=O)CN[C@@H](C(=O)N1CC[C@H]1C(=O)NCc1ccc(/C(N)=N/O)cc1)C1CCCCC1 | inactive | 
O=C(c1ccccc1)c1ccccc1 | inactive | 
OCCN1CN(CCO)CN(CCO)C1 |  | 31.1 µM (active)
COc1cccc(O)c1 | inactive | 
Oc1cc2ccccc2cc1O | inactive | 
O=S(=O)(O)C(F)(F)C(F)(F)C(F)(F)C(F)(F)C(F)(F)C(F)(F)C(F)(F)C(F)(F)C(F)(F)C(F)(F)F | inactive | 
C=CC(=C)CC/C=C(\C)CCC=C(C)C | inactive | 
Oc1c(Cl)cc(Cl)cc1Sc1cc(Cl)cc(Cl)c1O |  | 32.9 µM (active) and 30.9 µM (active)
CC(C)(C)c1ccc(O)c(O)c1 |  | 24 µM (active)
CN(C)CCOC(c1ccccc1)c1ccccc1 | inactive | 
N=C(N)c1ccc(OCCCCCOc2ccc(C(=N)N)cc2)cc1 | inactive | 

SMILES | outcome | AC50
O=C(CCCN1CCC(O)(c2ccc(Cl)cc2)CC1)c1ccc(F)cc1 | inactive | 
OCC(CO)(CBr)CBr | inactive | 
Cc1[nH]nc2c1N=C(c1ccccc1Cl)c1cc([N+](=O)[O-])ccc1N2 |  | 3.99 µM (active)
CCCCCCCCCCCCCCCCCC[N+](C)(C)Cc1ccccc1 |  | 3.09 µM (active)
CS(=O)(=O)c1ccc([C@@H](CC2CCCC2)C(=O)Nc2cnccn2)cc1Cl | inactive | 
CCCCCCCCCCCCOS(=O)(=O)O | inactive | 
NC(=NCCCCCCN=C(N)/N=C(\N)Nc1ccc(Cl)cc1)/N=C(\N)Nc1ccc(Cl)cc1 |  | 6.08 µM (active)
Cc1ccc(C(=O)c2ccccc2)cc1 | inactive | 
OCC(F)(F)C(F)(F)C(F)(F)C(F)(F)C(F)(F)C(F)(F)C(F)(F)C(F)(F)C(F)(F)C(F)(F)C(F)(F)F | inactive | 
C=COC(=O)C(C)(C)CCCCCC |  | 31.1 µM (active)
O=P(O)(O)CCC(F)(F)C(F)(F)C(F)(F)C(F)(F)C(F)(F)C(F)(F)C(F)(F)C(F)(F)F | inactive | 
O=C(O)C(F)(F)OC(F)(F)C(F)(F)OC(F)(F)C(F)(F)OC(F)(F)C(F)(F)C(F)(F)C(F)(F)F |  | 45.6 µM (active) and 48.4 µM (active)
COCN(COC)c1nc(N(COC)COC)nc(N(COC)COC)n1 | inactive | 
O=C(NO)c1ccccc1 | inactive | 
CCCCC=O | inactive | 
Cc1cccc2c1ccc1ccccc12 | inactive | 
CCCCCCCCCCCCCCC | inactive | 
CN(CCO)S(=O)(=O)C(F)(F)C(F)(F)C(F)(F)C(F)(F)C(F)(F)C(F)(F)C(F)(F)C(F)(F)F | inactive | 
O=C(CC(=O)C(F)(F)C(F)(F)C(F)(F)F)c1cccs1 |  | 45.7 µM (active) and 46.4 µM (active)
CC(=O)Nc1ccc(O)cc1 | inactive | 
